Among the test systems are EKVX NSCLC; SN12C renal; UO-31 renal; TK-10 renal; ACHN renal; CCRF-CEM leukemia; MOLT-4 leukemia; SR leukemia; RPMI-8226 leukemia; OVCAR-8 ovarian; OVCAR-5 ovarian; OVCAR-4 ovarian; SK-OV-3 ovarian; IGROV1 ovarian; OVCAR-3 ovarian; HS 578T breast; T-47D breast; NCI/ADR-RES ovarian; A498 renal; CAKI-1 renal.
What all share (test): NCI-60 one-dose screen, 48 h (100 = growth as untreated, 0 = no growth, -100 = all killed)
Holding throughout (conditions): 10 µM unless noted

SMILES strings stand for the structures. This is part of a sample that, as a whole, favours compounds with a hit. Of some 83,000 tested, about 20% had one in any assay.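 Each cell line was grown in a 96-well plate and treated with one concentration of compound for 48 hours. Values below 10 were considered active.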 Unmarked numbers belong to inactive results. Active and inactive are the calls of the source.

Take `Cc1cc2nc3c4cc(Cl)ccc4n(CC(=O)NCCN(C)C)c3nc2cc1C`: the growth in the assay with EKVX NSCLC was 73.8%; in the assay with SN12C renal, 79.8%; in the assay on UO-31 renal, -83.6% (active); in the assay on TK-10 renal, 161%; with ACHN renal, -47.4% (active); with CCRF-CEM leukemia, -14.5% (active). In addition, the growth was -19.4% (active) in the assay on MOLT-4 leukemia; -38% (active) in the assay with SR leukemia; -27.3% (active) in the assay with RPMI-8226 leukemia; 55.9% in the assay with OVCAR-8 ovarian; -16.7% (active) with OVCAR-5 ovarian; 95.7% in the assay with OVCAR-4 ovarian. Further, the growth is 106% in the assay on SK-OV-3 ovarian; 56.2% in the assay on IGROV1 ovarian; 96.7% with OVCAR-3 ovarian; 71.9% with HS 578T breast; 82% in the assay with T-47D breast.
As to `C#Cc1nc(C2=C(C)C(O)/C(=N/O)C2)cs1` (stereo not given), the growth with EKVX NSCLC was 91.3%; in the assay on SN12C renal, 99.9%; with UO-31 renal it was -91.1% (active); with TK-10 renal, 162%; in the assay on ACHN renal, 21.5%; with CCRF-CEM leukemia, -27.7% (active). In addition, the growth in the assay on MOLT-4 leukemia was 86.5%; in the assay on SR leukemia, -32.8% (active); with RPMI-8226 leukemia it was -15.4% (active); with OVCAR-8 ovarian, 94.3%; in the assay with OVCAR-5 ovarian, 100%; in the assay on OVCAR-4 ovarian, 89.6%. Besides, the growth was 111% in the assay with SK-OV-3 ovarian; -41.6% (active) in the assay with IGROV1 ovarian; 125% with OVCAR-3 ovarian; 97.6% with HS 578T breast; 1% (active) with NCI/ADR-RES ovarian; 89.9% with T-47D breast.
With `Cc1cc2nc3c4cc(Cl)ccc4n(CC(=S)NCCN(C)C)c3nc2cc1C`, the growth with EKVX NSCLC is 4.02% (active); with SN12C renal, 40.9%; with UO-31 renal, -68.1% (active); with TK-10 renal, 55.6%; in the assay on ACHN renal it was -96.4% (active); in the assay with CCRF-CEM leukemia it was -49.3% (active). The growth in the assay with MOLT-4 leukemia was -60.3% (active); in the assay on SR leukemia it was -43.8% (active); with RPMI-8226 leukemia, -19.6% (active); in the assay on OVCAR-8 ovarian, -66.9% (active); in the assay with OVCAR-5 ovarian, -42.6% (active); in the assay on OVCAR-4 ovarian, -24.1% (active). Moreover, the growth with SK-OV-3 ovarian was -16.4% (active); in the assay on IGROV1 ovarian, -74% (active); in the assay with OVCAR-3 ovarian it was -47% (active); with HS 578T breast, 51.4%; in the assay on NCI/ADR-RES ovarian, -56.4% (active); with T-47D breast, 61.7%.
With `CC1=C(C)C(=O)C(Nc2cccc(C(F)(F)F)c2)=C(Cl)C1=O`, the growth with EKVX NSCLC was 49.4%; with SN12C renal it was 87.6%; with UO-31 renal, 77.3%; with TK-10 renal, 184%; with A498 renal it was 55.2%; in the assay on CCRF-CEM leukemia it was 5.9% (active). Besides, the growth was 23.5% in the assay on MOLT-4 leukemia; 25% in the assay on SR leukemia; -3.12% (active) in the assay with RPMI-8226 leukemia; 87.1% in the assay with OVCAR-8 ovarian; 100% in the assay on OVCAR-5 ovarian; -80.4% (active) in the assay on OVCAR-4 ovarian. Besides, the growth with IGROV1 ovarian was -7.2% (active); in the assay with HS 578T breast, 87.6%; with T-47D breast, -39% (active).
Turning to `CO/N=C1\CCc2c(sc(NC(=O)c3cccc(C(F)(F)F)c3)c2C(N)=O)C1`, the growth was 30.7% with EKVX NSCLC; 15.6% in the assay with SN12C renal; -16.4% (active) in the assay with UO-31 renal; -17.1% (active) with TK-10 renal; 11.3% in the assay with CAKI-1 renal; -43.3% (active) in the assay with A498 renal. The growth was 67.9% with CCRF-CEM leukemia; 84.1% with MOLT-4 leukemia; 37.1% in the assay with SR leukemia; 35.4% with RPMI-8226 leukemia; 20.9% with OVCAR-8 ovarian; 41.4% with OVCAR-5 ovarian. For the same compound, the growth in the assay on OVCAR-4 ovarian is -45.4% (active); with IGROV1 ovarian, 11.9%; with OVCAR-3 ovarian it was 7.66% (active); in the assay with HS 578T breast, 5.79% (active); in the assay on T-47D breast, -18.5% (active).
For the compound `COc1ccccc1/C=C/C=N/NC1=NC2C(S1)N(C)C(=O)N2C` (stereo not given), the growth in the assay with EKVX NSCLC is 40.1%; in the assay with SN12C renal it was 39.1%; in the assay with UO-31 renal, 49%; in the assay on TK-10 renal, 76.3%; in the assay on CAKI-1 renal it was 30.6%; in the assay with A498 renal, -18.2% (active). Also, the growth with CCRF-CEM leukemia was 15.3%; in the assay with MOLT-4 leukemia, 21%; with SR leukemia, 13.2%; in the assay with RPMI-8226 leukemia it was 10.6%; in the assay on OVCAR-8 ovarian, 31.1%; in the assay on OVCAR-5 ovarian, 52.3%. Further, the growth is 72% in the assay on OVCAR-4 ovarian; 32.9% with SK-OV-3 ovarian; 46% in the assay on IGROV1 ovarian; -12% (active) with OVCAR-3 ovarian; 3.97% (active) in the assay with HS 578T breast; 28.9% in the assay on NCI/ADR-RES ovarian. Besides, the growth in the assay on T-47D breast was 31.2%.
Turning to `Cc1[nH]nc2ncc(C#Cc3cncc(C(=O)Nc4ccc(CN5CCN(C)CC5)c(C(F)(F)F)c4)c3)cc12`, the growth in the assay with EKVX NSCLC was 54.9%; in the assay with SN12C renal it was 7.71% (active); in the assay with UO-31 renal it was -6.87% (active); with TK-10 renal it was 27.8%; in the assay with CAKI-1 renal it was -27.9% (active); in the assay on A498 renal, -17.7% (active). The growth with CCRF-CEM leukemia was 20.9%; in the assay with MOLT-4 leukemia, 20.4%; in the assay on SR leukemia it was 19.6%; in the assay with RPMI-8226 leukemia, 29.9%; in the assay on OVCAR-8 ovarian it was 37.8%; with OVCAR-5 ovarian, 20.5%. The growth was 50.7% with OVCAR-4 ovarian; 0.879% (active) with SK-OV-3 ovarian; 1.84% (active) in the assay on IGROV1 ovarian; 37.8% in the assay on OVCAR-3 ovarian; 9.15% (active) in the assay on HS 578T breast; 78% in the assay on NCI/ADR-RES ovarian. Moreover, the growth in the assay with T-47D breast is 32.6%.
On to `O=C(N/N=C/c1ccc([N+](=O)[O-])s1)c1[nH]c2ccc(Br)cc2c1-c1ccccc1`, for which the growth with EKVX NSCLC was 9.91% (active); with SN12C renal, 17.5%; in the assay with UO-31 renal, 46.6%; in the assay on TK-10 renal, 83.3%; in the assay with CAKI-1 renal, 23.6%; in the assay on CCRF-CEM leukemia, 16.1%. Besides, the growth with MOLT-4 leukemia was 9.21% (active); with SR leukemia it was 7.33% (active); with RPMI-8226 leukemia, 0.935% (active); in the assay on OVCAR-8 ovarian, -8.62% (active); in the assay on OVCAR-5 ovarian, 27.9%; in the assay with OVCAR-4 ovarian it was 55.9%. The growth with SK-OV-3 ovarian is 45.8%; with IGROV1 ovarian it was 24.4%; in the assay on OVCAR-3 ovarian it was 24.1%; in the assay with HS 578T breast, 11.6%; in the assay with T-47D breast, 59.7%.

These data come from PubChem BioAssay (NCI).
